Assay results reported in PubChem BioAssay.
Active and inactive are the calls of the source. Unless noted, the rule behind the calls is not given here.

Tests used:
[1] = tested on: Wnt5a (protein binding on small-molecule microarray); experiment: small molecules binding Wnt5a protein – biophysical, small-molecule microarray, 635/667 nm fluorescence, primary screen (AID 1142); conditions: 635 nm fluorescence, higher = more signal;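 note: fluorescence read at 667 nm with signal to noise per printed feature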
[2] = ATP-based viability of Huh7 replicon cells – cell-based, CellTiter-Glo luminescence, basal, 48 h, cytotoxicity control for HCV replication inhibitor project, primary screen (AID 1143); conditions: higher = more signal, called active from +8 up or from −8 down;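 note: Huh7 hepatoma cells carrying a hepatitis C replication reporter with no stimulus; test concentration not given here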
[3] = Pseudomonas biofilm growth suppression – PAO1 strain, BacTiter-Glo luminescence, LB-PBS, primary screen (AID 1144); conditions: P. aeruginosa PAO1 biofilm, 12 h, higher = more signal
[4] = basal CRE-LacZ reporter activity in PC12 – cell-based, unstimulated, primary screen (AID 1145); conditions: no forskolin, luminescence, 4.5 h, higher = more signal, called active from +8 up or from −8 down
[5] = forskolin-driven CRE-LacZ activity in PC12 – cell-based, CRE-LacZ reporter, forskolin-stimulated, primary screen (AID 1146); conditions: luminescence, 4.5 h, higher = more signal, called active from +8 up or from −8 down;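 note: PC12 cells with 6xCRE LacZ reporter stimulated by forskolin 10 µM; beta-galactosidase reporter signal reflecting CREB driven transcription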
[6] = molecular target: Streptavidin (Streptomyces avidinii) (UniProt P22629); experiment: compounds binding control protein streptavidin – biophysical, small-molecule microarray, 635/667 nm fluorescence, artefact control for SMM compound annotation, primary screen (AID 1147); conditions: higher = more signal;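 note: signal reflects streptavidin binding to arrayed compounds as a control protein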
Sequence of Streptavidin (Streptomyces avidinii) (P22629 whole entry, looked up): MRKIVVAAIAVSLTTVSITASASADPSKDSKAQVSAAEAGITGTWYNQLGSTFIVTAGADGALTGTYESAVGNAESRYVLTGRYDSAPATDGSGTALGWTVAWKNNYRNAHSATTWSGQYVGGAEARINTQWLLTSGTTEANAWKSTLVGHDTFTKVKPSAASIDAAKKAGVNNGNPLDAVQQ

[7] = probe aInhba binding on compound microarray – biochemical, small-molecule microarray, 635/667 nm fluorescence, primary screen (AID 1148); conditions: higher = more signal;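 note: score merges 667nm spot fluorescence with signal-to-noise for antibody binding to printed compounds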
Torsin-1A (Homo sapiens) [8] = molecular target: Torsin-1A (Homo sapiens) (UniProt O14656); experiment: TOR1A wild-type binding on microarray – cell lysate, small-molecule microarray, lysate, 635/667 nm, primary screen (AID 1149); conditions: COS7 hTOR1A-WT lysate, 635 nm fluorescence, higher = more signal
Sequence of Torsin-1A (Homo sapiens) (O14656 whole entry, looked up): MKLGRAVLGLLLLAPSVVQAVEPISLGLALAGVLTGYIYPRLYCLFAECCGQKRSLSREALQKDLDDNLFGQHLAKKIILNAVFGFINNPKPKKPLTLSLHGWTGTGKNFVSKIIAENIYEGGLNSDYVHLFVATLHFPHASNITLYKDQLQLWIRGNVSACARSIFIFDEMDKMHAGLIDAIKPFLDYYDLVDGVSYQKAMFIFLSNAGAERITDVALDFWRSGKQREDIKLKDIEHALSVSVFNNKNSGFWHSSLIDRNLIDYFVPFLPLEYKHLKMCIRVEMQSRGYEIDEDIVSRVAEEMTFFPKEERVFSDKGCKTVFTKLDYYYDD

Torsin-1A (Homo sapiens) [9] = molecular target: Torsin-1A (Homo sapiens) (UniProt O14656); experiment: torsin A mutant lysate binding on microarrays – cell lysate, small-molecule microarray, COS7 lysate, 635/667 nm fluorescence, primary screen (AID 1150); conditions: COS7 hTOR1A mutant lysate, 635 nm fluorescence, higher = more signal;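 note: score pools 667 nm emission and signal to noise measuring lysate protein binding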
[10] = tested on: Sonic hedgehog protein (Shh); experiment: Sonic hedgehog microarray binding compounds – biochemical, small-molecule microarray, 635/667 nm fluorescence, primary screen (AID 1151); conditions: 635 nm fluorescence, higher = more signal;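 note: Shh protein binding to compounds spotted on small-molecule microarray slides; score combines spot fluorescence intensity with signal-to-noise across triplicate slides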

SMILES	composite z-score [1]	z-score [2]	z-score [3]	z-score [4]	z-score [5]	composite z-score [6]	composite z-score [7]	composite z-score (Torsin-1A (Homo sapiens) [8])	composite z-score (Torsin-1A (Homo sapiens) [9])	composite z-score [10]
CC(C)CNC(=O)[C@@]1(Cc2ccccc2I)c2ccccc2C(=O)N(C2CCCCC2)[C@H]1c1ccc(CO)cc1	0.705	-1.71 (inactive)	0.0484 (inactive)	-0.206 (inactive)	-0.0769 (inactive)	-0.346	0.23	0.222	0.551	0.187
C=C(C)[C@@H]1CC=C(C(O)C2C=CC3C(=O)N(C)C(=O)C3N2Nc2ccccc2)CC1 (stereo not given in full)	0.297	0.435 (inactive)	-0.309 (inactive)	0.626 (inactive)	1.26 (inactive)	0.178	0.0013	0.425	0.385	1.89
O=C1C[C@@](C(=O)NCCN2CCOCC2)(c2ccc([N+](=O)[O-])cc2)[C@@H](c2ccc(CO)cc2)N1CC12CC3CC(CC(C3)C1)C2	0.455	-5.78 (inactive)	0.881 (inactive)	1.62 (inactive)	-0.0481 (inactive)	0.379	0.0154	0.179	1.21	1.37
CC1(C)[C@@H]2CC(C(O)C3C=CC4C(=O)N(c5ccccc5)C(=O)C4N3Nc3ccc([N+](=O)[O-])cc3)=C[C@H]1C2 (stereo not given in full)	0.909	-1.2 (inactive)	-0.88 (inactive)	0.323 (inactive)	0.617 (inactive)	1.18	0.0179	1.18	0.537	0.808
COCCOC(=O)N1C(=O)[C@@]2(c3cc(C#CCNC(N)=O)ccc31)[C@H](C(=O)Nc1nc3ccccc3s1)[C@H]1C(=O)O[C@H](c3ccccc3)[C@H](c3ccccc3)N1[C@@H]2c1ccc(OCCO)cc1	0.341	0.759 (inactive)	-0.609 (inactive)	-0.874 (inactive)	-0.274 (inactive)	0.664	0.261	-0.0017	0.452	0.969
CC(C)OC(=O)C=C1C[C@@H](c2ccccn2)O[C@@H](c2ccccn2)O1	0.144	-0.891 (inactive)	0.589 (inactive)	-0.0137 (inactive)	-0.322 (inactive)	0.546	-0.0001	0.0581	0.0457	1.7
CC(C)=CCCC(C)=CC(O)C1C=CC2C(=O)N(C)C(=O)C2N1Nc1ccccc1 (stereo not given)	0.485	-2.96 (inactive)	-0.545 (inactive)	-0.333 (inactive)	-0.465 (inactive)	1.87	0.115	-0.365	0.178	1.32
C=C[C@@H](COC(=O)OC(C)(C)C)N(Cc1ccc(OC)cc1)S(=O)(=O)c1ccc(Br)cc1	0.0249	-1.75 (inactive)	0.551 (inactive)	3.04 (inactive)	1.88 (inactive)	0.603	-0.0332	0.604	0.299	1.57
C=CCN1C(=O)[C@@]2(CC=C)N=C(c3ccc(OCCCO)cc3)O[C@H]2c2ccccc21	1.39	-3.88 (inactive)	-0.776 (inactive)	1.13 (inactive)	-2.04 (inactive)	0.26	0.33	0.537	0.658	1.47
